# In ChEMBL document CHEMBL4296182, “CO-ADD screening of NIH NCI Diversity Set V”:
# For part of these data: Entries with a potency or affinity are not part of this list.
# How the values were obtained:
# [1] = test system: Staphylococcus aureus; assay: Antibacterial activity against Staphylococcus aureus MRSA ATCC 43300 (CO-ADD:GP_020); MIC in CAMBH media using NBS plates, by Resazurin F(560/590); type: functional; conditions: Concentration 20 uM, ASSAY_TEST Inhibition of Bacterial Growth, detection method Resazurin, Fluorescence (ex560/em590), MEDIA CAMHB, plate type 384well, CORNING #3640, time 18 hr
# [2] = test system: Acinetobacter baumannii; assay: Antibacterial activity against Acinetobacter baumannii ATCC 19606 (CO-ADD:GN_034); MIC in CAMBH media using NBS plates, by Resazurin F(560/590); type: functional; conditions: Concentration 20 uM, ASSAY_TEST Inhibition of Bacterial Growth, detection method Resazurin, Fluorescence (ex560/em590), MEDIA CAMHB, plate type 384well, CORNING #3640, time 18 hr
# [3] = test system: Escherichia coli; assay: Antibacterial activity against Escherichia coli ATCC 25922 (CO-ADD:GN_001); MIC in CAMBH media using NBS plates, by Resazurin F(560/590); type: functional; conditions: Concentration 20 uM, ASSAY_TEST Inhibition of Bacterial Growth, detection method Resazurin, Fluorescence (ex560/em590), MEDIA CAMHB, plate type 384well, CORNING #3640, time 18 hr
# [4] = test system: Klebsiella pneumoniae; conditions: Concentration 20 uM; ASSAY_TEST Inhibition of Bacterial Growth; detection method Absorption (OD600); MEDIA CAMHB; plate type 384well; NBS; CORNING #3640; time 18 hr
# [5] = test system: Candida albicans; conditions: 20 µM
# [6] = test system: Cryptococcus neoformans; conditions: Concentration 20 uM; ASSAY_TEST Inhibition of Fungal Growth; detection method Resazurin; Absorption (OD600-OD570); plate type 384well; NBS; CORNING #3640
SMILES,Inhibition [1] [%],Inhibition [2] [%],Inhibition [3] [%],Inhibition [4] [%],Inhibition [5] [%],Inhibition [6] [%]
Cc1c(CCN)ccc2c1[nH]c1ccccc12,5.19,-3.14,0.87,4.23,0.65,-5.14
CCc1cc2c(cc1-c1csc(CC(=N)NO)n1)C(C)(C)CCC2(C)C,9.42,7.35,-22.59,1.69,7.1,24.54
CC12CCC3C(CC=C4CC(O)CCC43C)C1C/C(=C\N1CCCC1)C2=O (stereo not drawn),1.08,21.07,1.6,23.67,-3.81,-14.08
NC(=O)c1ccc(C(=O)Nc2ccc([As](=O)(O)O)cc2)cc1,11.66,7.33,15.44,11.59,-0.15,-8.21
c1cncc(C2Nc3cccc4cccc(c34)N2)c1,-23.65,-11.45,-11.57,4.78,10.3,30.98
O=C(NCCCN1CC1)Nc1cccc2ccccc12,-3.04,12.11,-2.13,20.16,1.47,1.2
CC(C)CC(NC=O)C(=O)O.COc1cc2c(cc1OC)C13CCN4CC5=CCOC6CC(=O)N2C1C6C5CC43 (stereo not drawn),7.19,-2.08,1.33,12.71,-1.26,-3.45
ClC1=C(Cl)C(Cl)=C(Cl)C1=C/C=C/c1ccccc1,-15.24,-5.13,-15.65,6.7,5.69,2.88
Cc1ccc2c(c1)Oc1ccccc1N=C2,14.17,5.41,-0.47,8.46,8.51,-3.65
CN1C2CCC1[C@@H](COC(=O)c1ccccc1)[C@@H](O)C2 (stereo partly drawn),0.35,15.38,-10.56,17.19,4.47,-7.25
Cc1ncc([N+](=O)[O-])n1CCOC(N)=O [BAMNIDAZOLE],2.14,-5.43,15.41,2.21,2.39,7.78
CN1CCC(c2c[nH]c3ccccc23)C1 (stereo not drawn),10.13,1.97,-8.69,8.23,0.53,10.07
CCN(CC)c1ccc(C=C2C(=O)NC(=S)NC2=O)cc1,-20.45,-4.05,-18.35,3.93,19.4,12.5
CCN1CCc2ccccc2C1,13.64,-13.05,15.08,8.74,0.25,-10.24
CS(=O)(=O)O.O=C1CCC2(O)[C@@H]3Cc4ccc(O)c5c4[C@]2(CCN3Cc2ccoc2)C1O5 (stereo partly drawn),1.32,-2.4,-2.68,10.23,1.48,-6.77
O=C1CCCN1CC#CCN1CCCC1 [OXOTREMORINE],-8.85,7.42,9.1,1.39,0.18,-12.14
Cc1ccc2cc3c(ccc4ccccc43)c3c2c1CC3 [3-METHYLCHOLANTHRENE],32.91,-6.45,10.1,-1.21,1.03,3.35
Cc1nc(C)c(C(=O)N/N=C/c2ccc(N(CCCl)CCCl)cc2)s1,4.54,12.95,1.76,6.18,-1.16,-8.81
O=[N+]([O-])c1cc(-c2ccc([As](=O)(O)O)cc2)ccc1[As](=O)(O)O,16.49,-5.02,9.73,17.36,0.95,-9.04
CNC(=O)Oc1c(O)ccnc1C,3.2,-15.53,4.87,2.24,5.45,-9.19
O=C1NC(=O)C(=Cc2csc3ccccc23)C(=O)N1,-1.57,11.43,7.83,15.53,23.9,-17.03
Cn1cc(C=O)c2nccnc21,0.99,-3.72,-9.44,3.85,1.67,2.98
CC(=O)Nc1cc([As](=O)(O)O)ccc1O [ACETARSONE],12.71,13.01,0.28,16.86,1.06,-8.45
CC(Cc1ccccc1)NC(N)=O (stereo not drawn),1.52,-11.77,14.19,16.63,1.15,-7.14

SMILES,Inhibition [1] [%],Inhibition [2] [%],Inhibition [3] [%],Inhibition [4] [%],Inhibition [5] [%],Inhibition [6] [%]
COc1cccc2c1C(=O)c1c(O)c3c(c(O)c1C2=O)C[C@@](O)(/C(C)=N\O)C[C@@H]3OC1CC(N)C(O)C(C)O1.Cl (stereo partly drawn),-16.23,-1.97,2.23,11.93,-6.16,-5.57
COc1ccc2c(c1O)[C@]13CCN(C)[C@H](C2)[C@@H]1CCC(=O)C3,-1.15,-13.17,7.37,14.9,0.05,-12.71
CC[C@@]1(O)C(=O)OCc2c1cc1n(c2=O)Cc2cc3c(N)cccc3nc2-1 [9-AMINOCAMPTOTHECIN],34.7,-5.64,12.69,8.25,4.9,-6.8
C=CCCC1(C2=CCCCC2)C(=O)NC(=O)NC1=O,0.11,-12.21,7.91,12.33,3.67,-8.53
O=C(NC(=O)c1c(F)cccc1F)Nc1cc(Cl)c(F)c(Cl)c1F [TEFLUBENZURON],1.58,-16.27,15.1,2.21,-1.38,-2.13
CNC(=O)Oc1ccc(N(C)C)cc1C(C)C,11.71,-2.68,9.69,11.23,-1.51,-12.66
C1CC2NCCC3NCCC(N1)N32 (stereo not drawn),9.55,-9.44,11.78,14.06,-0.83,-3.22
OCC1CN1C1CCCCC1 (stereo not drawn),-3.39,-14.33,0.67,26.1,2.25,-2.3
Cc1ccccc1-n1c(/C=C\c2ccccn2)nc2ccccc2c1=O,-4.95,-2.79,7.76,14.95,5.08,-6.01
O=C1C[C@@H]2OCC=C3C[N+]4([O-])CC[C@]56c7ccccc7N1[C@H]5[C@H]2[C@H]3C[C@@H]64 (stereo partly drawn),-3.57,-14.45,1.56,13.5,3.06,-6.02
COc1cc2c(cc1O)CC1c3c(cc(O)c(OC)c3-2)CCN1C (stereo not drawn),8.78,-19.02,10.6,7.6,-2.23,-8.59
Nc1nc(N)c2cnnn2n1,-6.46,-8.05,-17.28,8.25,5.35,23.1
CC1CC(C)OP(=O)(OCCC#N)O1 (stereo not drawn),11.79,-12.84,9.51,9.69,-4.51,-8.12
COc1c(OP2(=S)OCC(C)(C)CO2)cnn(C2CCCCC2)c1=O,22.66,-7.99,17.33,10.42,-1.61,-6
CCC1CN1P1(=O)OCC(C)([N+](=O)[O-])CO1 (stereo not drawn),-8.05,-16.64,2.35,8.08,0.16,0.43
c1ccc2c(c1)Sc1ccccc1N2CC1CN2CCC1CC2 (stereo not drawn) [MEQUITAZINE],31.62,2.18,10.66,26.05,3.26,-3.37
COc1ccc(CCNC2(C#N)CCCCC2)cc1OC,2.96,-11.77,4.72,9.13,2.4,-6.07
COc1ccc2c(c1)NP(=S)(Oc1ccccc1)N2 (stereo not drawn),-0.02,7.67,-4.02,16.19,18.7,0.61
O=C1N(c2nncs2)CCN1[N+](=O)[O-],11.64,7.25,7.74,10.14,2.04,-14.15
N=C(N)N/N=C/c1c(Cl)cccc1Cl [GUANABENZ],5.03,-12.8,13.45,13.62,-0.73,-12.66
FCCN(CCF)c1cccc(Cl)c1,3.32,-11.77,4.68,20.4,0.87,-7.02
CCC1CCC(C)N(N=O)C1 (stereo not drawn),-0.88,-14.6,6.08,7.29,-0.7,-1.16
CN1CCC2(O)OCCCC2C1 (stereo not drawn),3.54,-13.99,3.03,26.78,1.09,3.57
CCCC(=O)N(C)C1=Nc2ccc(Cl)cc2C(c2ccccc2)=[N+]([O-])C1,11.96,1.65,-7.17,24.44,4.49,-4.22
